Experimental data reported in ChEMBL document CHEMBL1961873, “Compounds: GSK PKIS; Assays: Nanosyn kinase panel” (2012).

Legend:
[1] = test system: Tyrosine-protein kinase ABL1 (Homo sapiens), P00519 [T315I]; conditions: at 1 µM
[2] = test system: Tyrosine-protein kinase ABL1 (Homo sapiens), P00519 [Y253F]; conditions: at 0.1 µM
[3] = test system: Tyrosine-protein kinase ABL1 (Homo sapiens), P00519 [Y253F]; conditions: at 1 µM
[4] = molecular target: Tyrosine-protein kinase ABL1 (Homo sapiens) (UniProt P00519); conditions: at 0.1 µM
[5] = molecular target: Tyrosine-protein kinase ABL1 (Homo sapiens) (UniProt P00519); conditions: at 1 µM
[6] = molecular target: ALK tyrosine kinase receptor (Homo sapiens) (UniProt Q9UM73); conditions: at 0.1 µM
[7] = molecular target: ALK tyrosine kinase receptor (Homo sapiens) (UniProt Q9UM73); conditions: at 1 µM
[8] = molecular target: Tyrosine-protein kinase ABL2 (Homo sapiens) (UniProt P42684); conditions: at 0.1 µM
[9] = molecular target: Tyrosine-protein kinase ABL2 (Homo sapiens) (UniProt P42684); conditions: at 1 µM
[10] = molecular target: Tyrosine-protein kinase receptor UFO (Homo sapiens) (UniProt P30530); conditions: at 0.1 µM
[11] = molecular target: Tyrosine-protein kinase receptor UFO (Homo sapiens) (UniProt P30530); conditions: at 1 µM
[12] = molecular target: Tyrosine-protein kinase Blk (Homo sapiens) (UniProt P51451); conditions: at 0.1 µM
[13] = molecular target: Tyrosine-protein kinase Blk (Homo sapiens) (UniProt P51451); conditions: at 1 µM
[14] = molecular target: T1, Cytoplasmic tyrosine-protein kinase BMX (Homo sapiens) (UniProt P51813); conditions: at 0.1 µM
T1 sequence (whole entry): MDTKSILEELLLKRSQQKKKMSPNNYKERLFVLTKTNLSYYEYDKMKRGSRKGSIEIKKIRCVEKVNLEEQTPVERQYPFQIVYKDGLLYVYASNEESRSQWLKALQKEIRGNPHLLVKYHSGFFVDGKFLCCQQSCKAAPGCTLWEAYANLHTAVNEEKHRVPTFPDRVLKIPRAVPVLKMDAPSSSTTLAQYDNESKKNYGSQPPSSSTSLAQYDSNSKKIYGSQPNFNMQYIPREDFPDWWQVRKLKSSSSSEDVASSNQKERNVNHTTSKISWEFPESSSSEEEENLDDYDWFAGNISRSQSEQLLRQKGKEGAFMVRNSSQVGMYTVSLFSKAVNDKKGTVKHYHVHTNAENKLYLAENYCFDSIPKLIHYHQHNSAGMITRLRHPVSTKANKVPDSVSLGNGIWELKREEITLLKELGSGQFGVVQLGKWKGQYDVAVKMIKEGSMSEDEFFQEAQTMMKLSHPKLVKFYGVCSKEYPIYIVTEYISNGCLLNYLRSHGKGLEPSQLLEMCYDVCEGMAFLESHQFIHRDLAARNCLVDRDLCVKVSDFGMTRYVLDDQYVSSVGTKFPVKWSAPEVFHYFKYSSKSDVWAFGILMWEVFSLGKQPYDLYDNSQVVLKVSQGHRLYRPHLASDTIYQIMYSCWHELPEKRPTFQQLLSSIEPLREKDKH

[15] = molecular target: T1, Cytoplasmic tyrosine-protein kinase BMX (Homo sapiens); conditions: at 1 µM
[16] = molecular target: Protein-tyrosine kinase 6 (Homo sapiens) (UniProt Q13882); conditions: at 0.1 µM
[17] = molecular target: Protein-tyrosine kinase 6 (Homo sapiens) (UniProt Q13882); conditions: at 1 µM
[18] = molecular target: Tyrosine-protein kinase BTK (Homo sapiens) (UniProt Q06187); conditions: at 0.1 µM
[19] = molecular target: Tyrosine-protein kinase BTK (Homo sapiens) (UniProt Q06187); conditions: at 1 µM
[20] = molecular target: Tyrosine-protein kinase CSK (Homo sapiens) (UniProt P41240); conditions: at 0.1 µM;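 also: value given is the averaged percent inhibition of CSK kinase activity, from the GSK PKIS kinase inhibitor set screening panel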
Sequence of Tyrosine-protein kinase CSK (Homo sapiens) (P41240 2-450 limits assumed): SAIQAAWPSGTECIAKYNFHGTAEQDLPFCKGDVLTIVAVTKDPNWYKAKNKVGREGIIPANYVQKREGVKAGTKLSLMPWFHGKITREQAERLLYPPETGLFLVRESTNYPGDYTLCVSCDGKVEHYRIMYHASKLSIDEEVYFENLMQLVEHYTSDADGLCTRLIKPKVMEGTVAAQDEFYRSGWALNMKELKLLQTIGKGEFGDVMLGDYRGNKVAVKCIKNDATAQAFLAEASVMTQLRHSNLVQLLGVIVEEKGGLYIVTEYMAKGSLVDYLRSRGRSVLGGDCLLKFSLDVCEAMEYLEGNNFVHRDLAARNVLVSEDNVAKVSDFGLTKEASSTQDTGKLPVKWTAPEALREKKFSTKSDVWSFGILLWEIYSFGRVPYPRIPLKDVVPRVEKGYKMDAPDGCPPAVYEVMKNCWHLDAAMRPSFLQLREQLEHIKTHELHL

Sequence of Tyrosine-protein kinase BTK (Homo sapiens) (Q06187 whole entry): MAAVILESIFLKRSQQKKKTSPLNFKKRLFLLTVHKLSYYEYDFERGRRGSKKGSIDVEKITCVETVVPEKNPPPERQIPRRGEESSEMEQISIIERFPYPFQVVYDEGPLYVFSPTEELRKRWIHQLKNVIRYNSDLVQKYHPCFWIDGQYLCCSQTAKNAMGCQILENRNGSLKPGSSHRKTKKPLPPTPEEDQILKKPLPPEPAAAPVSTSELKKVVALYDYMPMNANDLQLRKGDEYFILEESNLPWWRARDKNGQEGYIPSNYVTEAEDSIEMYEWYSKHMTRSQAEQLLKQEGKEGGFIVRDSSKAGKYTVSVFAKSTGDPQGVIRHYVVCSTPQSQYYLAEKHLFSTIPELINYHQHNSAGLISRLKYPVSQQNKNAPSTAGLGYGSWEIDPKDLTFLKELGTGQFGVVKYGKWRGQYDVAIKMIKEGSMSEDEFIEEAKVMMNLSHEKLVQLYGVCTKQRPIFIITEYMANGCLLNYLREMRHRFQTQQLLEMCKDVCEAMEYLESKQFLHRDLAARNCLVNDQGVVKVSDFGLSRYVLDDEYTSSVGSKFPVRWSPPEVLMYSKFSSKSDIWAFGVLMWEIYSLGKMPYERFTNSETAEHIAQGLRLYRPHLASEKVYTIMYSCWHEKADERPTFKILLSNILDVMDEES
Sequence of Tyrosine-protein kinase receptor UFO (Homo sapiens) (P30530 whole entry): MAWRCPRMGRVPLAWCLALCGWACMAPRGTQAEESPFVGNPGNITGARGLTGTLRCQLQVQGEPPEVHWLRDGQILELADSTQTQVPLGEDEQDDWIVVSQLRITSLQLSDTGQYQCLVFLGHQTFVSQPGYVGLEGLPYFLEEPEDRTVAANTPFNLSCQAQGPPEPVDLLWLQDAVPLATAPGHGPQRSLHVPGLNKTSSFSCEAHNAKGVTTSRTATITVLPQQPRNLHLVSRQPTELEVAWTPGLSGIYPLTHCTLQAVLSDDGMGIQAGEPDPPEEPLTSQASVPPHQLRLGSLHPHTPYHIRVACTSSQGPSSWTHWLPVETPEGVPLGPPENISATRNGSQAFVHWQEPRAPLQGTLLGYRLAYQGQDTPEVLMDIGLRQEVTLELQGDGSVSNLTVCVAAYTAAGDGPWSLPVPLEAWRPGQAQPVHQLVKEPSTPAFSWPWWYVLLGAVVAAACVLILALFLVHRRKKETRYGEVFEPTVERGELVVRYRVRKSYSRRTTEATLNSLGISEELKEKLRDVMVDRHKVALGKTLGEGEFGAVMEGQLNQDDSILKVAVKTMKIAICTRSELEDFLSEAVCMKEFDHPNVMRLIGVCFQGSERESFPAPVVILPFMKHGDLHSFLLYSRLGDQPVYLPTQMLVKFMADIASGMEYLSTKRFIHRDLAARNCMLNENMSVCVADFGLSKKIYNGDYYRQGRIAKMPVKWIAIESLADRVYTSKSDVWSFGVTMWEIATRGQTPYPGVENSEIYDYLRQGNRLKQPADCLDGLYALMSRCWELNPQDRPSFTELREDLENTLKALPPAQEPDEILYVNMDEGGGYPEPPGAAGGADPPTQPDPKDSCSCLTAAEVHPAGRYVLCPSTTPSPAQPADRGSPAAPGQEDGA
Sequence of Tyrosine-protein kinase Blk (Homo sapiens) (P51451 2-505 limits assumed): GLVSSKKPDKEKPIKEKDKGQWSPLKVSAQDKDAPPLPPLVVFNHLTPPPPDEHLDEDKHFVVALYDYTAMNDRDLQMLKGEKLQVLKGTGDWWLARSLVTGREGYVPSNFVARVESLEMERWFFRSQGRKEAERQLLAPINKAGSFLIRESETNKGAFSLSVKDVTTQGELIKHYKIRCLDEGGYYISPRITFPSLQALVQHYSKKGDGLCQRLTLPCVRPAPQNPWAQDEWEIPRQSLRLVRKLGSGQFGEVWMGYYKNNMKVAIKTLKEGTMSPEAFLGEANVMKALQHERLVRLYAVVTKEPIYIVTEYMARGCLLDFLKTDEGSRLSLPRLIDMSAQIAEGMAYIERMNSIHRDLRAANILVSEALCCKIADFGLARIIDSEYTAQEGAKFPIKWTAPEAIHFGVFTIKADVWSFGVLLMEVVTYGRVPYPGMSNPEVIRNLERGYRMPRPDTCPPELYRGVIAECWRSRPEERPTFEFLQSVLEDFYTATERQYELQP
Sequence of Protein-tyrosine kinase 6 (Homo sapiens) (Q13882 whole entry, looked up): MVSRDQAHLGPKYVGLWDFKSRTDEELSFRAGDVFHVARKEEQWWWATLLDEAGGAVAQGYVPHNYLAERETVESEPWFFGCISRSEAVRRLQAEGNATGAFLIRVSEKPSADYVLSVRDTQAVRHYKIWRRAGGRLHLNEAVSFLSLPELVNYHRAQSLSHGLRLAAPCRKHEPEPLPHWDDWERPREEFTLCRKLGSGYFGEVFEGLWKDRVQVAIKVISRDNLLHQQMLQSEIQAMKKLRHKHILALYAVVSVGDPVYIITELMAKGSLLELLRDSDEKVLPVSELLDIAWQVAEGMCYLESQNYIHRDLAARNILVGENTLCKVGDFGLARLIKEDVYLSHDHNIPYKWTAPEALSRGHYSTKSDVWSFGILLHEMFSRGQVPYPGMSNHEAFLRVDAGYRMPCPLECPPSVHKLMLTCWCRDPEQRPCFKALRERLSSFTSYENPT
Sequence of ALK tyrosine kinase receptor (Homo sapiens) (Q9UM73 19-1620 limits assumed): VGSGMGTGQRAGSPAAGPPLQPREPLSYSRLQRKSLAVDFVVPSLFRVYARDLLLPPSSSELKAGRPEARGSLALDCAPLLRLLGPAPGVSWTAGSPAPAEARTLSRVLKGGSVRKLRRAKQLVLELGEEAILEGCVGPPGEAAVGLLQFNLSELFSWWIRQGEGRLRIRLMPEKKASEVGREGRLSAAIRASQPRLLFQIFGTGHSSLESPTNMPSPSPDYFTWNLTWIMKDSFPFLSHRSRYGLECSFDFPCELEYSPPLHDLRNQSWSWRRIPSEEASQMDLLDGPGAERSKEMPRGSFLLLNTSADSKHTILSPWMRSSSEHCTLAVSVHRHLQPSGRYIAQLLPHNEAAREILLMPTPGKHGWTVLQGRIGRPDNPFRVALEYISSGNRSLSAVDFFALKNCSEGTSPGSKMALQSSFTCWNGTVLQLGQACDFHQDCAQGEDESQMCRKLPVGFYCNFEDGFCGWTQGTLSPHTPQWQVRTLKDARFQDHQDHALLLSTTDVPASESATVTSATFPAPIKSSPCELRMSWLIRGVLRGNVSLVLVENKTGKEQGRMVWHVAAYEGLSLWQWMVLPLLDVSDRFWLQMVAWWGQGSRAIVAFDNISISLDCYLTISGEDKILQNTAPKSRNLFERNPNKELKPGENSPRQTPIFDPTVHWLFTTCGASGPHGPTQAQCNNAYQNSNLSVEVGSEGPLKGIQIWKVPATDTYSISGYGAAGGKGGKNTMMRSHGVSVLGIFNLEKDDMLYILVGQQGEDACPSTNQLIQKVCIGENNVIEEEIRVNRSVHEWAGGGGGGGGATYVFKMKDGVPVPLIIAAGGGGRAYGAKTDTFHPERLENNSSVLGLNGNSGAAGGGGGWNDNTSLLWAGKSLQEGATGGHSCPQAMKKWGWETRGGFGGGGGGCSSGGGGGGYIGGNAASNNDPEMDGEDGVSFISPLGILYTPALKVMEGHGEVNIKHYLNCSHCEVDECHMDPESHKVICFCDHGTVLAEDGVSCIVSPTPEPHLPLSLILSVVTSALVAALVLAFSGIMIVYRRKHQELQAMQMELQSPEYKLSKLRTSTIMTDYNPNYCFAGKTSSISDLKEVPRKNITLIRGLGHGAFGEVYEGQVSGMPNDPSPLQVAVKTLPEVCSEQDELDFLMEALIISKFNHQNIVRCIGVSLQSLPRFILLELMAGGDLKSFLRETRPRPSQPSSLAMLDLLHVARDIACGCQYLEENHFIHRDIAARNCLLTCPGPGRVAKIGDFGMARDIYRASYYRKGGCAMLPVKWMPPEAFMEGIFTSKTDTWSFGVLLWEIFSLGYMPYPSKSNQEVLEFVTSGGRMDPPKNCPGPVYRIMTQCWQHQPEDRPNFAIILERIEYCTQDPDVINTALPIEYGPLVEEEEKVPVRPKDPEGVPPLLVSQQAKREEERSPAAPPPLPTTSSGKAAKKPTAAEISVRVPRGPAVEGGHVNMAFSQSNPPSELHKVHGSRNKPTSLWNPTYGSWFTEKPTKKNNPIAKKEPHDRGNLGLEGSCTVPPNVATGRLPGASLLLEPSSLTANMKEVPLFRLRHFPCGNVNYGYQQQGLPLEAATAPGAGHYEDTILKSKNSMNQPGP

| Structure (SMILES) | inhibition [1] | inhibition [2] | inhibition [3] | inhibition [4] | inhibition [5] | inhibition [6] | inhibition [7] | inhibition [8] | inhibition [9] | inhibition [10] | inhibition [11] | inhibition [12] | inhibition [13] | inhibition [14] | inhibition [15] | inhibition [16] | inhibition [17] | inhibition [18] | inhibition [19] | inhibition [20] |
| --- | --- | --- | --- | --- | --- | --- | --- | --- | --- | --- | --- | --- | --- | --- | --- | --- | --- | --- | --- | --- |
| O=C1Nc2ccccc2/C1=C/Nc1ccc(-n2cncn2)cc1 | 17.2% | 3.13% | 13.1% | 1.87% | 13.5% | 1.97% | 11.8% | 3.58% | 7.69% | -6.88% | -3.55% | 3.13% | 19.7% | 6.8% | 4.54% | 3.56% | 6% | 0.25% | -0.4% | 3.03% |
| Fc1ccc(-c2ncn(C3CCNCC3)c2-c2ccnc(Oc3ccc(F)c(F)c3)n2)cc1 | 1.7% | 1.79% | 2.98% | -1.26% | -1.29% | -1% | 1.5% | -1.34% | 0.3% | – | -4.58% | -1.88% | -2.13% | 3.36% | 3.49% | 2.61% | 5.39% | -4.19% | -4.23% | 2.54% |
| COc1cc2ncn(-c3cc(OCCc4ccccc4)c(C(N)=O)s3)c2cc1OC | 8.39% | 3.32% | 9.56% | 2.3% | 13.7% | 1.95% | 5.89% | 2.26% | 8.26% | -5.54% | -2.35% | 1.59% | 6.17% | -0.54% | 3.43% | -0.83% | 4.33% | 1.12% | 0.02% | 2.97% |
| O=C(Nc1n[nH]c2nc(-c3ccc(O)cc3)c(Br)cc12)C1CC1 | 87.7% | 22.1% | 67.1% | 22.8% | 72.6% | 23.9% | 72.3% | 7.68% | 25.7% | -7.6% | -7.01% | 4.29% | 15.4% | 3.85% | 13.4% | 3.18% | 11.1% | -0.08% | 0.5% | 8.35% |
| COc1cc2ncn(-c3cc(OCc4cccs4)c(C(N)=O)s3)c2cc1OC | 59.6% | 9.05% | 41.8% | 3.87% | 42% | -3.76% | 6.72% | 0.54% | 18.4% | 3.68% | 1.31% | 0.4% | 18.6% | -4.41% | 3.5% | 2.12% | 7.01% | -2.66% | -0.98% | 4.25% |
| COc1cc(C)c(N(C)C(=O)CN(C)C)cc1Nc1nc(Nc2cccc(F)c2C(N)=O)c2cc[nH]c2n1 | -0.05% | 2.02% | 1.33% | 0.32% | 0.22% | 22.4% | 69.9% | -2.32% | -3.83% | -0.45% | 3.71% | -3.28% | -1.84% | -1.82% | 2.46% | 0.54% | 1.53% | -1.73% | -2.02% | 1.1% |
| COc1cc(Nc2ncc3c(C)nc(-c4cccc(Oc5ccccc5)c4)n3n2)cc(OC)c1OC | 3.35% | 4.25% | 2.77% | 2.33% | 3.84% | 1.5% | 12.7% | 2.57% | 0.57% | 0.02% | 4.22% | 0.63% | 4.56% | 0.46% | 4.17% | 1.26% | 1.89% | 1.08% | 1.57% | 4.01% |
| CCc1nccc2c1nc(-c1nonc1N)n2CC | -0.14% | 2.18% | 2.26% | 1.88% | 7.3% | 0.99% | 0.3% | 2.12% | 9.26% | -0.45% | 2.17% | 0.44% | 1.64% | -1.94% | 2.51% | -3.14% | -0.37% | -0.56% | 0.41% | 1.3% |
| NS(=O)(=O)c1ccc(N/N=C2\C(=O)Nc3ccc(-c4cnco4)cc32)cc1 | 19.9% | 3.03% | 13.4% | -0.39% | 9.41% | -3.07% | -0.11% | -0.55% | 9.88% | -3.81% | -1.27% | -1.23% | 10.4% | 0.98% | 5.77% | 3.53% | 4.99% | -4.28% | -2.57% | 2.16% |
| Cc1ccc(C(=O)NC2CCC2)cc1-c1ccc(C(=O)NCC2CC2)cc1 | -1.77% | 2.23% | 0.38% | 3.73% | 5.96% | 2.79% | 3.48% | 3.15% | 0.48% | -4.44% | -1.14% | 2.1% | 1.49% | 8.25% | 2.61% | 1.28% | 1.95% | 0.87% | 0.88% | -0.66% |
| c1ccc(Oc2ccc(Nc3ncc(-c4ccccc4)o3)cc2)cc1 | 1.01% | 1.56% | 3.65% | 2.29% | 7.18% | 0.41% | 2.22% | 1.49% | 1.49% | -1.17% | -0.31% | 1.93% | 2.96% | -4.27% | 1.54% | -5.64% | -0.31% | -0.86% | 0.56% | 4.92% |
| CCc1ccc(Oc2nccc(-c3c(-c4ccc(F)cc4)ncn3C3CCNCC3)n2)cc1 | 3.78% | 1.61% | 2.53% | 5.79% | 6.61% | 1.79% | 2.02% | 2.69% | 5.01% | -2.27% | -3.44% | 2.31% | 4.68% | 5.07% | 6.03% | 2.72% | 2.5% | -0.17% | 0.53% | -0.21% |
| Cc1nnc(-c2ccc(C)c(-c3ccc(C(=O)NCc4ccc(Cl)cc4)cc3)c2)o1 | 3.98% | 3.1% | 5.29% | -2.31% | 1.59% | -1.04% | 0.41% | -0.31% | 2.57% | -5.93% | -7.1% | -0.28% | 0.7% | 2.05% | 1.64% | 2.2% | 6.8% | -1.06% | -4.02% | 3.38% |
| Fc1ccc(-c2c(-c3ccncc3)nc3n2CCS3)cc1 | 3.81% | 2.69% | 5.48% | -1.32% | 2.3% | -2.59% | -1.88% | -2.22% | 2.07% | -4.74% | -2.08% | -2.78% | -0.74% | 1.44% | 0.74% | 4.76% | 4.76% | -5.15% | -4.99% | 3.65% |
